PubChem BioAssay
The source made the active and inactive calls.

Tests used:
[1] = test system: Human papillomavirus type 1a protein E7 (residues 44-93); assay: HPV1a E7 fragment binders on microarrays, primary screen, biochemical, small-molecule microarray, residues 44-93, 635 nm fluorescence (AID 1108); conditions: small-molecule microarray binding, fluorescence 635 nm; higher = more signal;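 also: E7 fragment applied at 1 µg/mL in TBST for 1 h at 4 C; score combines spot fluorescence with its signal to noise ratio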
[2] = modulators of HCV replicon luciferase signal, primary screen, HCV replication inhibitor project, Huh7 cells, luciferase reporter (AID 1109); conditions: 48 h, higher = more signal;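 also: huh7 hepatoma cells harbouring a luciferase neomycin HCV replicon reporter; luciferase luminescence as measure of HCV replicon replication; test concentration not given here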
[3] = biological target: Left-right determination factor 2 (Homo sapiens) (UniProt O00292); assay: LEFTY2 binders on small-molecule microarrays, primary screen, biochemical, small-molecule microarray, 635 nm fluorescence scan (AID 1110); conditions: LEFTY2 binding, higher = more signal
Sequence of Left-right determination factor 2 (Homo sapiens) (O00292 whole entry, looked up): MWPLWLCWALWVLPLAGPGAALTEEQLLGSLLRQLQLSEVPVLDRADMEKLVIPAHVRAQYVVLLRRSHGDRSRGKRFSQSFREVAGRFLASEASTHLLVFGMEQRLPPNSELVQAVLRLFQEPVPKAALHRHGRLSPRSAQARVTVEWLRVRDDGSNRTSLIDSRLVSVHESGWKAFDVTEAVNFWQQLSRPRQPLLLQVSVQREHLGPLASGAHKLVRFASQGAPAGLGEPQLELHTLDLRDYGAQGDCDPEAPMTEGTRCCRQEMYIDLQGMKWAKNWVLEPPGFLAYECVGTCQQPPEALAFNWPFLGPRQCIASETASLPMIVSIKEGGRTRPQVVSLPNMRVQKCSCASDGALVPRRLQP

[4] = biological target: Calmodulin-1 (Homo sapiens) (UniProt P0DP23); assay: CALM1 binders on microarrays, EGTA buffer, profiling panel, biochemical, small-molecule microarray, Cy5-labelled CALM1 (AID 1111); conditions: Cy5-CALM1 binding fluorescence, higher = more signal;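 also: labelled calmodulin applied in Tris saline Tween buffer holding calcium plus EGTA and DTT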
[5] = biological target: Calmodulin-1 (Homo sapiens) (UniProt P0DP23); assay: calcium-bound CALM1 binders on microarrays, profiling panel, artefact control for SMM control-protein annotation, biochemical, small-molecule microarray, Cy5-labelled CALM1, plus calcium (AID 1112); conditions: Cy5-CALM1 binding fluorescence, higher = more signal;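 also: score merges spot fluorescence with signal to noise from triplicate slides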
[6] = small-molecule microarray binders of probe aWnt5a, primary screen, biochemical, biotinylated probe, 635/667 nm fluorescence (AID 1113); conditions: higher = more signal;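 also: score merges 667 nm fluorescence intensity with signal-to-noise per printed feature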
[7] = small-molecule microarray binders of probe aShh, primary screen, biochemical, biotinylated probe, 635/667 nm fluorescence (AID 1114); conditions: higher = more signal;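 also: probe is biotin-labelled aShh protein from a stem cell growth factor screen; measures binding of labelled protein to compounds printed on the slide; score merges feature fluorescence at 667 nm with signal-to-noise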
[8] = small-molecule microarray binders of probe aNog, primary screen, biochemical, biotinylated probe, 635/667 nm fluorescence (AID 1115); conditions: higher = more signal;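 also: probe is biotinylated aNog protein used at 0.15 µg/mL for 1 h at 4 C; z-score combines 667 nm fluorescence of each spot with its signal to noise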
[9] = biological target: Torsin-1A-interacting protein 1 (Homo sapiens) (UniProt Q5JTV8); assay: LAP1 binders from COS7 cell lysate, primary screen, small-molecule microarray, 635/667 nm fluorescence (AID 1116); conditions: COS7-hLAP1 lysate binding, 635 nm fluorescence, higher = more signal
Sequence of Torsin-1A-interacting protein 1 (Homo sapiens) (Q5JTV8 whole entry, looked up): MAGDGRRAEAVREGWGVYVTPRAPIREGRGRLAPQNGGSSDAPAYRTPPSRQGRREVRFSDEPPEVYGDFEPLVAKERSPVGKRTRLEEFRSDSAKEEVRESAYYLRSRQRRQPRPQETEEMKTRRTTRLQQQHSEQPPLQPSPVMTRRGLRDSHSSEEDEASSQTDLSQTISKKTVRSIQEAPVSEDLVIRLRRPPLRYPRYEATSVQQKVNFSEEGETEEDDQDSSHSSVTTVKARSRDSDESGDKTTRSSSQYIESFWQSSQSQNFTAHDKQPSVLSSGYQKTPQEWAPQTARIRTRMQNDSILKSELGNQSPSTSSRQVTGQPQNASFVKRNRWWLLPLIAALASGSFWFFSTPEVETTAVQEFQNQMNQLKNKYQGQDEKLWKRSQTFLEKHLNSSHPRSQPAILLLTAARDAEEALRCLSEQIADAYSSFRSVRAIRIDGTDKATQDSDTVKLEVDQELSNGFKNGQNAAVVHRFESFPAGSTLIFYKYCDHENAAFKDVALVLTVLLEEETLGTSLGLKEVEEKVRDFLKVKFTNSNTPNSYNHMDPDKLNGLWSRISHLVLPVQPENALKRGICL

[10] = biological target: Alpha-bungarotoxin (Bungarus multicinctus) (UniProt P60615); assay: alpha-bungarotoxin binders on microarray, profiling panel, artefact control for SMM control protein annotation, biochemical, small-molecule microarray, Alexa647 label, 635/667 nm fluorescence (AID 1117); conditions: alpha-BTX-A647 binding fluorescence, higher = more signal
Sequence of Alpha-bungarotoxin (Bungarus multicinctus) (P60615 whole entry, looked up): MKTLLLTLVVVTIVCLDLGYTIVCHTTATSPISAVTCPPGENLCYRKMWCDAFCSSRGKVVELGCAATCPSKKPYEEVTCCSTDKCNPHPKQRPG

Albumin (Bos taurus) = Albumin (Bos taurus) (UniProt P02769); assay: bovine serum albumin binders on microarray, profiling panel, artefact control for SMM control protein annotation, biochemical, small-molecule microarray, Alexa647 label, 635/667 nm fluorescence (AID 1118); conditions: BSA-A647 binding, fluorescence 635 nm, higher = more signal;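 also: score merges 667 nm emission intensity and signal-to-noise per printed compound spot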
Sequence of Albumin (Bos taurus) (P02769 whole entry, looked up): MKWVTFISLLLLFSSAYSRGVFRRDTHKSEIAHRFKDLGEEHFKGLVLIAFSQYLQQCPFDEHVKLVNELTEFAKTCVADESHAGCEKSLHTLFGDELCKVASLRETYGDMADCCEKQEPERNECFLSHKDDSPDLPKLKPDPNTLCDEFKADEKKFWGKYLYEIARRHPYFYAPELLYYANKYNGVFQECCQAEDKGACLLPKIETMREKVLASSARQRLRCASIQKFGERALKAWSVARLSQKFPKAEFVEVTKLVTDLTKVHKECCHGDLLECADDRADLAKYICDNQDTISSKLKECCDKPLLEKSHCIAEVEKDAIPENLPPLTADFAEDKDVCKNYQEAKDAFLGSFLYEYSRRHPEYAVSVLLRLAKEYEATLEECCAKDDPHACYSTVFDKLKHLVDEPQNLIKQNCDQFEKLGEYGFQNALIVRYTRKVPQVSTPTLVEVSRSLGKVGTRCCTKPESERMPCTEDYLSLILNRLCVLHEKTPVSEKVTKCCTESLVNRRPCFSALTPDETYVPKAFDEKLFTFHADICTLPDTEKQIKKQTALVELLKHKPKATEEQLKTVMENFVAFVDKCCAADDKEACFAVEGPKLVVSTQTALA

[11] = small-molecule microarray binders of probe aXIP, primary screen, biochemical, NeuroSMM set, 635/667 nm fluorescence (AID 1119); conditions: higher = more signal, called active from +8 up or from −8 down;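 also: probe is the protein aXip251-270 applied at 1 µg/mL to compound-printed slides; binding of probe to printed compounds measured as 667 nm fluorescence plus signal to noise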
[12] = small-molecule binders of probe aNOTCH3, primary screen, biochemical, small-molecule microarray, 635/667 nm fluorescence (AID 1120); conditions: higher = more signal;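 also: probe is a biotin-tagged antibody raised against NOTCH3 rather than NOTCH3 protein; score merges spot fluorescence near 667 nm with spot signal to noise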
[13] = small-molecule binders of probe aNOTCH2, primary screen, biochemical, small-molecule microarray, 635/667 nm fluorescence (AID 1121); conditions: higher = more signal;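 also: score merges feature fluorescence read at 667 nm with its signal to noise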
[14] = biological target: Carbonic anhydrase 2 (Homo sapiens) (UniProt P00918); assay: CAII small-molecule binders, profiling panel, biochemical, small-molecule microarray, Alexa647-labelled CAII (AID 1122); conditions: CAII-A647 binding fluorescence, higher = more signal
[15] = COS7 lysate on small-molecule microarray, probe aHis, 635 nm (AID 1123); conditions: COS7 cell lysate, fluorescence, higher = more signal;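 also: z-score combines 667nm fluorescence intensity with signal-to-noise per printed compound spot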
[16] = compound binding in COS7 lysate, probe aLAP1, primary screen, cell lysate, small-molecule microarray (AID 1124); conditions: probe aLAP1, fluorescence, higher = more signal;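 also: lysate comes from COS7 cells expressing LAP1 and is applied at 0.3 µg/mL; score merges spot fluorescence near 667 nm with signal-to-noise over triplicate slides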
Sam68 (KHDRBS1) = assay: Sam68 small-molecule binders, primary screen, biochemical, small-molecule microarray, 635 nm fluorescence (AID 1125); conditions: small-molecule microarray binding, higher = more signal;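 also: score merges 667 nm channel intensity with signal to noise over triplicate slides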
[17] = test system: Chordin-like protein 2 (CHRDL2); assay: CHRDL2 small-molecule binders, primary screen, biochemical, small-molecule microarray, 635 nm fluorescence (AID 1126); conditions: small-molecule microarray binding, fluorescence 635 nm; higher = more signal;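 also: printed compound slides probed with Chrdl2 protein at 4 µg/mL for 1 h at 4 C; score merges 667 nm emission intensity with signal to noise over three replicate slides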
[18] = biological target: Concanavalin-A (Canavalia ensiformis) (UniProt P02866); assay: ConA small-molecule binders, primary screen, artefact control for SMM control protein annotation, biochemical, small-molecule microarray, Alexa647 label, 635 nm (AID 1127); conditions: ConA-A647 binding fluorescence, higher = more signal;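 also: z combines 667 nm emission intensity with signal-to-noise across three replicate slides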
Sequence of Concanavalin-A (Canavalia ensiformis) (P02866 whole entry, looked up): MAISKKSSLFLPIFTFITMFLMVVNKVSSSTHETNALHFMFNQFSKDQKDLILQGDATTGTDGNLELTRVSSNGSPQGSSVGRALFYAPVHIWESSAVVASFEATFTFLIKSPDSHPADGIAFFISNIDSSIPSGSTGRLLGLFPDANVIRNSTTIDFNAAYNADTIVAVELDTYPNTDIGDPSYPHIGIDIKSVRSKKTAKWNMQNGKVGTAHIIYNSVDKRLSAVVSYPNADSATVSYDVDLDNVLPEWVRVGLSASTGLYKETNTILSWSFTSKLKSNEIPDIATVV

Row | SMILES | composite z-score [1] | z-score [2] | composite z-score [3] | composite z-score [4] | composite z-score [5] | composite z-score [6] | composite z-score [7] | composite z-score [8] | composite z-score [9] | composite z-score [10] | composite z-score (Albumin (Bos taurus)) | composite Z-score [11] | composite z-score [12] | composite z-score [13] | composite z-score [14] | composite z-score [15] | composite z-score [16] | composite z-score (Sam68 (KHDRBS1)) | composite z-score [17] | composite z-score [18]
1 | Cc1cc(C)c(C(O)C2C=CC3C(=O)N(C)C(=O)C3N2N2CCCCC2)c(C)c1 (stereo not given) | 1.37 | 0.186 | 0.314 | 1.75 | 0.22 | 0.0437 | 0.308 | 1.45 | 0.959 | 2.36 | 0.477 | 1.16 (inactive) | 0.364 | 0.192 | 0.74 | 1.81 | 0.83 | 1.29 | 0.245 | 1.15
2 | CC(C)(C)OC(=O)CC[C@@]1(C(=O)NCc2ccccc2)N=C(c2ccc(OCCCO)cc2)O[C@@H]1c1ccccc1 | 1.33 | -3.13 | 0.144 | 2.4 | 1.26 | 0.0077 | 0.14 | 0.92 | 2.67 | 2.97 | 0.974 | -0.216 (inactive) | 0.132 | 0.09 | 0.655 | 2.91 | 0.494 | 1.3 | -0.416 | 1.18
3 | C=C(COC)/C(=C/C[C@@H](OC(C)=O)c1cccc(OCCO)c1)c1cc(C(=O)OC)ccc1OC | -0.307 | -0.72 | -0.357 | -0.39 | -0.0115 | -0.091 | -0.0289 | 0.717 | 0.505 | -1.07 | -0.458 | -0.574 (inactive) | -0.0729 | -0.125 | 0.402 | -0.194 | -0.315 | 0.539 | -0.458 | -0.937
4 | C/C(=N\O)C(=O)NCCCCCNC(=O)OCc1ccccc1 | 0.63 | -0.0365 | 0.516 | 0.169 | -0.269 | 0.0115 | -0.262 | 0.32 | 0.371 | 1.06 | 0.487 | 0.179 (inactive) | 0.0066 | -0.0942 | 0.355 | 0.332 | 0.199 | 0.639 | 0.367 | 0.818
5 | [N-]=[N+]=Nc1ccccc1C[C@@]1(C(=O)N2CCOCC2)N=C(c2ccc(OCCCO)cc2)O[C@@H]1c1ccccc1N=[N+]=[N-] | 0.457 | -2.29 | 0.095 | 1.04 | 0.804 | -0.0398 | 0.102 | 0.293 | 0.842 | 2 | 0.873 | 0.997 (inactive) | 0.121 | -0.0286 | 0.467 | 1.24 | 0.0649 | 1.33 | -0.338 | 1.1
6 | O=C(O)[C@@H]1Cc2c([nH]c3ccccc23)[C@@H](c2ccccc2)N1 | 0.681 | -0.161 | 0.414 | -0.106 | -0.568 | -0.141 | -0.124 | -0.013 | 0.3 | 0.236 | 0.118 | 0.756 (inactive) | -0.082 | -0.0148 | -0.0448 | 0.319 | -0.0124 | -0.188 | 0.379 | 0.813
7 | C=CCC1=C[C@H]2[C@H]([C@@H]3C=C[C@]2(CC=C)C(=O)[C@]32CO2)[C@@]2(CO2)C1=O | -0.763 | -4.15 | 1.24 | -1.06 | -2.27 | 0.133 | -0.1 | 2.17 | 0.163 | 0.345 | -0.44 | 0.528 (inactive) | 0.519 | 0.082 | -0.262 | 0.104 | -0.0222 | -0.56 | 1.54 | -1
8 | C=C(COC)C(=O)CC[C@H](OC(=O)c1ccccc1-c1ccccc1C(=O)O)c1cccc(OCCO)c1 | 1.4 | -3.1 | 0.757 | 3.03 | 0.733 | 0.0519 | -0.17 | 0.0519 | 3.73 | -0.151 | -0.611 | 0.61 (inactive) | 0.123 | -0.118 | 0.418 | 4.78 | 0.893 | 0.735 | 1.43 | 0.893
9 | CC(C)(C)OC(=O)CC[C@]1(C(=O)N2CCCCC2)N=C(c2ccc(OCCCO)cc2)O[C@H]1c1ccccc1 | 1.37 | -1.66 | 0.538 | 1.68 | -0.0194 | 0.0919 | -0.138 | 0.248 | 1.89 | 2.02 | 0.806 | -0.0084 (inactive) | 0.261 | -0.127 | 0.741 | 2.94 | 0.708 | 1.28 | 0.261 | 1.13
10 | O=C(CS)NCCCCCNC(=O)[C@H]1C[C@H]2C(=O)N[C@@H](Cc3ccccc3)C(=O)N2[C@H]1c1ccc(O)cc1 | 0.151 | -0.488 | 0.406 | 0.741 | 0.748 | -0.0977 | 0.184 | 0.185 | 0.792 | 3 | 0.237 | -0.65 (inactive) | 0.114 | -0.0598 | 0.436 | 0.704 | 0.393 | 1.32 | 0.905 | 1.17
11 | CCN1C(C)=C(C(=O)OC)[C@@H](c2ccccc2)N2C(=O)[C@@]3(C(=O)OC)O[C@@]12[C@@H]1C(=O)N(c2ccccc2)C(=O)[C@@H]13 | 0.121 | -0.181 | 0.341 | -0.173 | -0.525 | -0.0758 | 0.0893 | 0.221 | 0.905 | 0.38 | 0.846 | -0.0754 (inactive) | -0.055 | -0.153 | 0.66 | 0.463 | 0.581 | 1.14 | 0.522 | 0.744
12 | Cc1ccccc1C(O)C1C=CC2C(=O)N(c3ccccc3)C(=O)C2N1Nc1ccc(C#N)cc1 (stereo not given) | 1.22 | -0.15 | 0.588 | 2.68 | 1.27 | 0.24 | 0.333 | 2.26 | 3.02 | 1.94 | 1.04 | 1.4 (inactive) | 0.841 | 0.417 | 0.652 | 2.87 | 1.37 | 1.31 | 0.632 | 1.18
